Experiment [1] can be described thus: rapamycin-like changes in RPL19A-GFP expression – cell-based, S. cerevisiae, multiplex flow cytometry, primary screen (AID 1862; in the data active = percent of DMSO control GFP below about 86%;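 note: lower values mimic rapamycin by blocking the RPL19A rise seen in DMSO cells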). The conditions noted are these: S. cerevisiae RPL19A-GFP strain, flow cytometry fluorescence, 3 h; at 10 µM; stronger effect = lower value. (A flow cytometer gives signals particle by particle.)
Experiment [2] in a line: TOR pathway GLN3 branch reporter MEP2-GFP changes – S. cerevisiae, multiplex flow cytometry, primary screen (AID 1867;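 active = GFP response, as percent of the DMSO control, above the screen-wide mean plus 3 SD, about 139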;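 note: median GFP channel fluorescence of barcode-gated MEP2-GFP cells measured by flow cytometry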). The conditions noted are these: S. cerevisiae MEP2-GFP strain, 3 h, at 10 µM, stronger effect = higher value, 100% means same as DMSO wells.
Experiment [3] is described as follows: TOR pathway RTG branch CIT2 reporter changes – S. cerevisiae, GFP fusion, multiplex flow cytometry, primary screen (AID 1870;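 active = percent response above a set limit, the screen-wide mean plus 3 SD, cut at about 130% in these data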;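 note: barcoded CIT2-GFP strain pooled with four other GFP strains with rapamycin as positive control; median GFP fluorescence per well over plate mean of DMSO wells so 100% = DMSO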). The conditions noted are these: S. cerevisiae CIT2-GFP expression, 3 h, at 10 µM, stronger effect = higher value.
Experiment [4] in a line: TOR pathway LAP4-GFP level changes – S. cerevisiae, multiplex flow cytometry, primary screen (AID 1873;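 active = GFP signal, as percent of the solvent control, above the screen mean plus 3 SD, about 149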). The conditions noted are these: S. cerevisiae LAP4-GFP expression, 3 h, at 10 µM, stronger effect = higher value.
Experiment [5] is described as follows: yeast AGP1-GFP level changes, GLN3 branch – cell-based, multiplex flow cytometry, S. cerevisiae, primary screen (AID 1887;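 active = GFP signal above the screen-wide mean plus 3 SD, that is over about 124.5% of the solvent control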;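 note: AGP1-GFP fusion strain of S. cerevisiae within a five-strain barcoded multiplex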). The conditions noted are these: 3 h, at 10 µM, stronger effect = higher value.
The nature of experiment [6]: reduced mouse 2C T cell binding to pMHC/ICAM-1 vesicles – MLPCN validation set, flow cytometry, LFA-1/ICAM-1 modulator project, pilot screen (AID 2523).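 For vesicle binding response: mean PE anti-B7-1 fluorescence of CD8+ cells relative to row control; 100% = QL9-loaded vesicles with DMSO vehicle in the same plate row.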 The conditions noted are these: 2C mouse CD8+ T cells, at 7 µM, stronger effect = lower value; double positive events: measured here: CD8+/vesicle+ event percentage.
Experiment [7] has as its target Integrin beta-1 (Homo sapiens) + Integrin alpha-4 (Homo sapiens) (UniProt P13612+P05556). Nature of the experiment: alpha4beta1 integrin LIBS antibody binding reduction – U937 cells, HUTS-21 mAb, flow cytometry, validation set, VLA-4 allosteric modulator project, pilot screen (AID 2674;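 active = inhibition above 50%, about 3 SD of the validation set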;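 note: antibody binding induced by the VLA-4 ligand LDV present at three times its Kd; 0% = LDV ligand with antibody and no compound and 100% = antibody without LDV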). The conditions noted are these: HUTS-21 LIBS mAb binding, at 6.7 µM, stronger effect = higher value, binding induced by LDV ligand.

Experiment [8] can be described thus: calorie-restriction mimetic ROS inhibitors, yeast – validation compound set, pilot screen (AID 2706;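 active = superoxide response below 65% of plate, a cut near 3 SD across the whole screen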;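 note: yeast exposed to compound for one week at 30 degrees C before staining; 100% = mean of all compound wells on the same plate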). The conditions noted are these: S. cerevisiae aging, superoxide DHE fluorescence; at 10 µM; stronger effect = lower value.
Experiment [9] concerns the target Beta-adrenergic receptor kinase 1 (Homo sapiens) (UniProt P25098). Put plainly: GRK2 binders displacing RNA aptamer, biochemical, validation, human GRK2, bead flow cytometry (AID 488806;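 active = aptamer binding inhibition above 30%, about 3 SD of noise from non-fluorescent compounds; inactive = inhibition at or below 30%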). The conditions noted are these: bead-bound GRK2, FAM-aptamer displacement, at 10 µM, stronger effect = higher value.
Experiment [10] concerns the target Beta-2 adrenergic receptor (Homo sapiens) (UniProt P07550). Nature of the experiment: agonist-induced loss of surface beta2AR – cell-based, FAP fluorogen, flow cytometry, validation set, pilot screen (AID 504459;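 active = percent response above 42, roughly 3 SD of non-fluorescent test compounds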;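 note: agonist-driven loss of surface beta2AR via internalization measured by FAP dye flow cytometry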). The conditions noted are these: Am2.2-beta2AR cells, at 10 µM, stronger effect = higher value.
In experiment [11] the target is AP-2 complex subunit beta (Homo sapiens) (UniProt P63010). Nature of the experiment: beta-arrestin/AP2 interaction blockers – biochemical, validation set, GST-AP2 beads, flow cytometry, pilot screen (AID 504541;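 active = inhibition above 54%, about 3 SD of non-fluorescent compounds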;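 note: AP2 carries R879A mutation and is captured from E. coli lysate; bead-bound FITC arrestin peptide fluorescence measuring arrestin peptide binding to AP2; 0% = DMSO wells and 100% = excess unlabeled arrestin peptide control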). The conditions noted are these: FITC arrestin peptide, at 10 µM, stronger effect = higher value, AP2 beta2 appendage fragment, R879A mutant.
Sequence of AP-2 complex subunit beta (Homo sapiens) (P63010 whole entry, looked up, the tested form may be a part, one chain of several): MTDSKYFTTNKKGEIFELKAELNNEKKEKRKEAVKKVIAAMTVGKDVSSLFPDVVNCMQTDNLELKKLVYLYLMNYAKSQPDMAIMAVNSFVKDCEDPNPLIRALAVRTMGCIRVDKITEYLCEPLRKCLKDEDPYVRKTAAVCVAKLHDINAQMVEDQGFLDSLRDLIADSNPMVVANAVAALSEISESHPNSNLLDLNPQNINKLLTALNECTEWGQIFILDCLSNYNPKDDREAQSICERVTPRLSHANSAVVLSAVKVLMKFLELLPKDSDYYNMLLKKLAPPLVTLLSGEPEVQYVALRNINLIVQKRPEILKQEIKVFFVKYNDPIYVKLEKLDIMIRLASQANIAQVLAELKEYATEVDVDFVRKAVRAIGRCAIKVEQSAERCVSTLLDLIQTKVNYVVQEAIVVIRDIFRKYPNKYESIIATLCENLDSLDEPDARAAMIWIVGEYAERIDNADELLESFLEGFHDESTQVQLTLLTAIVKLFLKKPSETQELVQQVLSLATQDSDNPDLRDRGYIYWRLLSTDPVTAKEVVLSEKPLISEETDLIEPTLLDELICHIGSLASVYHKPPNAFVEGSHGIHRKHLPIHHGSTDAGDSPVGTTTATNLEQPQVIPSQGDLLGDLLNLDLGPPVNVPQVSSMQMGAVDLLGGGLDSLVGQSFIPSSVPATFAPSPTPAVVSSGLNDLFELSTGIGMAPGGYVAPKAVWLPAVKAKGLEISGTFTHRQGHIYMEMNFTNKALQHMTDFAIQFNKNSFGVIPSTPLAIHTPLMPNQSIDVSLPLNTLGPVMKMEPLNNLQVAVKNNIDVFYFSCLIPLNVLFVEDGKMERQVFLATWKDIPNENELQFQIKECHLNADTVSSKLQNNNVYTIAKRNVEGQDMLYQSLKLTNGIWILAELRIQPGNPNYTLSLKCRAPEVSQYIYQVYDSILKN
The nature of experiment [12]: cytosolic pH regulators acting via V-ATPase – S. cerevisiae, pHLuorin, HTS validation (AID 504600; in the data active = response above about 15%;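 note: plate controls were DMSO for no effect and reference compound for full effect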). The conditions noted are these: V-ATPase proton transport, at 10 µM, stronger effect = higher value.
Experiment [13] has as its system anti-desmoglein-3 scFv antibody binding to human DSG3. Nature of the experiment: blockers of pathogenic pemphigus antibody–desmoglein-3 binding – biochemical, validation compound set, bead-based, flow cytometry, pilot screen (AID 588368;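 active = binding below the plate cutoff, the plate median minus 3 SD, with a reading above zero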;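 note: signal is the median channel fluorescence of bead-bound GFP antibody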). The conditions noted are these: Protein G beads, DSG3-Fc, scFv-GFP binding, at 10 µM, stronger effect = lower value.
A short description of experiment [14]: Nile Red efflux blockade in pump-expressing yeast – validation compound set, multiplex, phenotypic, pilot screen (AID 588506;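 active = efflux inhibition above 0.42, the validation set average plus 4 SD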;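 note: Nile Red retained in cells so higher fluorescence means more efflux inhibition; 0 = negative control wells and 1 = enniatin B 25 µM full block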). The conditions noted are these: S. cerevisiae pump-expressing triplex, Nile Red efflux flow cytometry; at 10 µM; stronger effect = higher value; the pumps come from Candida albicans.
The target in experiment [15] is ATP-binding cassette sub-family B member 6 (Homo sapiens) (UniProt Q9NP58). Nature of the experiment: blockers of ABCB6-driven porphyrin uptake – K562-ABCB6 cells, flow cytometry, validation set, pilot screen (AID 588550;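 active = inhibition above the screen-wide mean plus 3 SD, about 51%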;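 note: 0% = DMSO wells and 100% = benzethonium chloride 70 µM positive control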). The conditions noted are these: K562-ABCB6 porphyrin accumulation, 1 h, at 10 µM, stronger effect = higher value.
Sequence of ATP-binding cassette sub-family B member 6 (Homo sapiens) (Q9NP58 whole entry, looked up): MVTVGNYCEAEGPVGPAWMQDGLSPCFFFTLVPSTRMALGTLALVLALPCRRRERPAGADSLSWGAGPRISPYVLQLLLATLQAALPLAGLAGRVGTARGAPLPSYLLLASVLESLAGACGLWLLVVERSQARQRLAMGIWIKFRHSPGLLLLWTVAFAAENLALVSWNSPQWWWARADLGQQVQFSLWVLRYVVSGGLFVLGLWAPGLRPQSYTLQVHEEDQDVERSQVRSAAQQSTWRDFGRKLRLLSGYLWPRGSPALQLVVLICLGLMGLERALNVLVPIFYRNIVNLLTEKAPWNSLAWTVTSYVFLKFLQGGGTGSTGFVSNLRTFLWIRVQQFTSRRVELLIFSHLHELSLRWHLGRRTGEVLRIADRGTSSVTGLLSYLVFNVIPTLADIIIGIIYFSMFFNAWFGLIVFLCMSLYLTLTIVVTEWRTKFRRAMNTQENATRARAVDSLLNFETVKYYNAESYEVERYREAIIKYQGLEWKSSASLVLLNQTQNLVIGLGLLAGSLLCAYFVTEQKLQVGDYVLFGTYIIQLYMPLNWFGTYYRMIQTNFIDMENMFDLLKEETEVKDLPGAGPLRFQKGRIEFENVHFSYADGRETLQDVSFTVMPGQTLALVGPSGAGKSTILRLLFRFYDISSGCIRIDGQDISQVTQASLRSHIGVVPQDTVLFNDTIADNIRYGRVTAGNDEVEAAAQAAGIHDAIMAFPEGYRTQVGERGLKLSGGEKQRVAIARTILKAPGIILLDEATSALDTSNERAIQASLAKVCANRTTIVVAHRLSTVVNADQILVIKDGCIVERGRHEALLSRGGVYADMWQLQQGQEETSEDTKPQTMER
Experiment [16] is described as follows: AML differentiation inducers, ER-HoxA9 marrow cells – cell-based, GFP/MAC1 double positive, flow cytometry, validation set, primary screen (AID 588685;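 active = differentiation response of at least 50%, scaled between solvent and reference control, from cells with both markers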;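 note: compound exposure lasts four days before antibody staining and flow analysis; 0% = DMSO wells and 100% = 5 µM fulvestrant positive control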). The conditions noted are these: stronger effect = higher value, normalized: vehicle 0, fulvestrant 100.

Inconclusive results are not listed. Activity calls are given as the source filed them.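 Rule for the calls, unless noted: active = response below a set limit, under 55% cells CD8-positive and vesicle-bound, and CD8 cells' 90th-percentile brightness under 279; inactive = the rest.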

Usually inhibition stands for the change of the read-out against control, counted positive when it falls.

Sequence of Beta-2 adrenergic receptor (Homo sapiens) (P07550 whole entry, looked up): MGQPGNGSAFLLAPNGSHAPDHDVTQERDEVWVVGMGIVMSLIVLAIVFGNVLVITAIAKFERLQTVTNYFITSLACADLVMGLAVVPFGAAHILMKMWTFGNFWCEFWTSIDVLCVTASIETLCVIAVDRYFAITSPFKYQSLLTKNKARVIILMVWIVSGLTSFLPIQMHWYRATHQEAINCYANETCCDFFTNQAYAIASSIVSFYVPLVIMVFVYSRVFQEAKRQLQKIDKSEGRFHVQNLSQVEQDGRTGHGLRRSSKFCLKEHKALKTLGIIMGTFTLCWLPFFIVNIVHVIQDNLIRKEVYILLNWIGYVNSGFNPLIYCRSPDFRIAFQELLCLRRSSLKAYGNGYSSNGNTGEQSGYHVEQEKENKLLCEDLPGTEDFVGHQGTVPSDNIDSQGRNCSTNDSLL
Sequence of Integrin beta-1 (Homo sapiens) + Integrin alpha-4 (Homo sapiens) (P05556 whole entry, looked up): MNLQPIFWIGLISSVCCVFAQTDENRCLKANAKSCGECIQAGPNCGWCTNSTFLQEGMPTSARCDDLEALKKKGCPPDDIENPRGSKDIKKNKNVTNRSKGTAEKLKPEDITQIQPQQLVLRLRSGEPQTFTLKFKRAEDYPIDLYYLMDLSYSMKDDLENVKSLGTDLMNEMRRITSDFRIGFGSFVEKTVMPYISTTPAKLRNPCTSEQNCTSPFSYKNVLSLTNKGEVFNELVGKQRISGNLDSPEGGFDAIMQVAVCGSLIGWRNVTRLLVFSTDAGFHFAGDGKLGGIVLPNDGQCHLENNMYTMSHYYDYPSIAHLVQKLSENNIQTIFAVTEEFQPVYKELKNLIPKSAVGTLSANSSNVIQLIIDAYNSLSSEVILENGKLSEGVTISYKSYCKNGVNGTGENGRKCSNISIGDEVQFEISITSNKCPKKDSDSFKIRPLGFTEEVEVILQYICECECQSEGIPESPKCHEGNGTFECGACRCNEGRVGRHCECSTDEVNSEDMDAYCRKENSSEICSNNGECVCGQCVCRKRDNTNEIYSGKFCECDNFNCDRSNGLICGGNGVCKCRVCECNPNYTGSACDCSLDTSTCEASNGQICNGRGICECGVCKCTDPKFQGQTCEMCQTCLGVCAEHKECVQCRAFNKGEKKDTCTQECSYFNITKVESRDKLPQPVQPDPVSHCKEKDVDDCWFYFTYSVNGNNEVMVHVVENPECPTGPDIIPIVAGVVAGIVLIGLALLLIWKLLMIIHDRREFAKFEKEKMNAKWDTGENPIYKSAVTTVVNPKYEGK
Sequence of Integrin beta-1 (Homo sapiens) + Integrin alpha-4 (Homo sapiens) (P13612 whole entry, looked up): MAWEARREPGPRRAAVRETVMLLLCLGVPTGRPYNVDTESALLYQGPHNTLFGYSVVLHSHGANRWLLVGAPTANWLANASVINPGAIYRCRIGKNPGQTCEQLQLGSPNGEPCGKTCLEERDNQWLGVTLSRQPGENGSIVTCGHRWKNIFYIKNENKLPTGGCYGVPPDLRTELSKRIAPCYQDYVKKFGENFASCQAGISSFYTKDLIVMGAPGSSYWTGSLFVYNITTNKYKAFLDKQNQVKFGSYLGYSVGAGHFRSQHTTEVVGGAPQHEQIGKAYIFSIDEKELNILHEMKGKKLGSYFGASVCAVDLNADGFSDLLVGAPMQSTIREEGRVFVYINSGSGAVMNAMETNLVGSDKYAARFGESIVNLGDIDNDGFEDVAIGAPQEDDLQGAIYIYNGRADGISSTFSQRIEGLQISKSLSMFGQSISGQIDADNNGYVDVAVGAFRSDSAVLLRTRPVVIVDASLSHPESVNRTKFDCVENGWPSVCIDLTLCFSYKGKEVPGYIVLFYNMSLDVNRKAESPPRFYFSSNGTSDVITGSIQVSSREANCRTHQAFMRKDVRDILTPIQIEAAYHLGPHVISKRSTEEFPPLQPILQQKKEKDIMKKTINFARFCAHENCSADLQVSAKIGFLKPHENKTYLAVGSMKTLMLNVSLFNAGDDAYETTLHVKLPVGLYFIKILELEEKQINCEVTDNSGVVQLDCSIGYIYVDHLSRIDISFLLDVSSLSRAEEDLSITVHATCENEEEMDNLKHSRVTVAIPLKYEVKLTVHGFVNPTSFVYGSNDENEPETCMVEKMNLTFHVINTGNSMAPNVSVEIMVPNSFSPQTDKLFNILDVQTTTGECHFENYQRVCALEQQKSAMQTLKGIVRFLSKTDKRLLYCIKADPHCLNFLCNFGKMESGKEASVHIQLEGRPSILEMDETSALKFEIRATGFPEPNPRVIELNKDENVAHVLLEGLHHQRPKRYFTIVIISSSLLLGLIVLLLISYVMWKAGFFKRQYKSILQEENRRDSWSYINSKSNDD
Sequence of Beta-adrenergic receptor kinase 1 (Homo sapiens) (P25098 whole entry, looked up): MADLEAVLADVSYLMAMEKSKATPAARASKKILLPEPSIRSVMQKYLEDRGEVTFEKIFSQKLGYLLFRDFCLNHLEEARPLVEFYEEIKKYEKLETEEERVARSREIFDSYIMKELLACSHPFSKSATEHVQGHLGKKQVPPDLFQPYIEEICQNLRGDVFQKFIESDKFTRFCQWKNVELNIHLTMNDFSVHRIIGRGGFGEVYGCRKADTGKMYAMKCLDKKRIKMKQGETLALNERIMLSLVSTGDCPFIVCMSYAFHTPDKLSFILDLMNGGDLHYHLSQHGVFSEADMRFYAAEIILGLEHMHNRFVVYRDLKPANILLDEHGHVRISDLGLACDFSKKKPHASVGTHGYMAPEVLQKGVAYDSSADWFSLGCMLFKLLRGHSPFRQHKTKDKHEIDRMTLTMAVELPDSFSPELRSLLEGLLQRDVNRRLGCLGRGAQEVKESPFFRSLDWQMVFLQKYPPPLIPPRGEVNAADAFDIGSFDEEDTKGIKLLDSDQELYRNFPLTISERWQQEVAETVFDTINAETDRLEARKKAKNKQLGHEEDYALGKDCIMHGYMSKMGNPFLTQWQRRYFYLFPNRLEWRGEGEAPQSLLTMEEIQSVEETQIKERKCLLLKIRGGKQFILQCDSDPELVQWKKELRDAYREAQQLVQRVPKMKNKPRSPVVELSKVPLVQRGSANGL

For `COc1ccccc1N=CC1=C(O)CC(c2ccccc2)CC1=O` (centres undefined), the percent of DMSO control GFP in experiment [1] was 92.6% (inactive). In addition, the GFP response vs DMSO in experiment [2] is 111% (inactive); in [4] it was 82.5% (inactive). For the same compound, the percent response of DMSO control in [3] was 96.6% (inactive). Moreover, the GFP response, % of DMSO in experiment [5] was 88.9% (inactive). This compound registered a double positive events in [6] of 64.4%. Also, the vesicle binding response in experiment [6] was 153% (inactive). The inhibition in [7] is -36.2% (inactive); in experiment [11] it was -4.2% (inactive); in experiment [15] it was 12% (inactive). In experiment [8], the superoxide response (% of plate) is 95.6% (inactive). In addition, in experiment [9], the aptamer binding inhibition was 2% (inactive). Also, the figures for the response in experiment [10] and in experiment [12] were 1.28% (inactive) and 4.13% (inactive), respectively. Also, the binding (% of control) in [13] was 103% (inactive). In addition, the efflux inhibition (fraction of control) in [14] is -0.24 (inactive). Moreover, the differentiation response in experiment [16] is 2.46% (inactive).
Turning to `COc1c2ccoc2nc2c(OC)cccc12`, the percent of DMSO control GFP in experiment [1] is 105% (inactive). Besides, the results for the GFP response vs DMSO in experiment [2] and in [4] were 101% (inactive) and 102% (inactive), respectively. The percent response of DMSO control in [3] was 95.8% (inactive). Also, in experiment [5], the GFP response, % of DMSO was 105% (inactive). In [6], this compound registered a double positive events of 64.2%. Further, in [6], the vesicle binding response was 5040% (inactive). For the same compound, the results for the inhibition in experiment [7], in [11] and in experiment [15] were 21.4% (inactive), -5.75% (inactive) and 6% (inactive), respectively. Further, the superoxide response (% of plate) in [8] is 82.1% (inactive). Besides, the aptamer binding inhibition in [9] is 5% (inactive). Also, the response in experiment [10] is -6.43% (inactive); in experiment [12] it was 0.27% (inactive). The binding (% of control) in [13] was 97.2% (inactive). Also, in [14], the efflux inhibition (fraction of control) is -0.13 (inactive). In experiment [16], the differentiation response is -15.2% (inactive).
As to `CC12CN3CC(C)(CN(C1)C3c1ccc([N+](=O)[O-])o1)C2` (centres undefined), in experiment [1], the percent of DMSO control GFP was 102% (inactive). Further, the GFP response vs DMSO is 101% (inactive) in experiment [2] and 96% (inactive) in [4]. In addition, the percent response of DMSO control in experiment [3] is 95.4% (inactive). Besides, the GFP response, % of DMSO in [5] is 91.5% (inactive). Besides, the double positive events in experiment [6] is 64.6%. Besides, the vesicle binding response in experiment [6] is 1050% (inactive). The inhibition in [7] was 12% (inactive); in [11], 1.92% (inactive); in experiment [15], -9% (inactive). Besides, in [8], the superoxide response (% of plate) is 111% (inactive). The aptamer binding inhibition in experiment [9] was 5% (inactive). In addition, the response was -5.46% (inactive) in experiment [10] and 2.45% (inactive) in [12]. The binding (% of control) in experiment [13] is 93.8% (inactive). Moreover, the efflux inhibition (fraction of control) in experiment [14] was -0.1 (inactive). Besides, in experiment [16], the differentiation response was 7.09% (inactive).
Take `COc1ccccc1NC(=O)N1CCc2[nH]c3ccc(Cl)cc3c2C1`: the percent of DMSO control GFP in [1] was 101% (inactive). Further, the values for the GFP response vs DMSO in experiment [2] and in [4] were 110% (inactive) and 121% (inactive), respectively. The percent response of DMSO control in [3] was 102% (inactive). Also, in [5], the GFP response, % of DMSO was 94% (inactive). The compound also showed a double positive events in experiment [6] of 62.4%. Moreover, the vesicle binding response in experiment [6] was 135% (inactive). Besides, the figures for the inhibition in experiment [7], in experiment [11] and in experiment [15] were -11.8% (inactive), -2.38% (inactive) and -33% (inactive), respectively. Also, in experiment [8], the superoxide response (% of plate) is 102% (inactive). In experiment [9], the aptamer binding inhibition was 2% (inactive). In addition, the response was -11.2% (inactive) in experiment [10] and 1.31% (inactive) in [12]. Moreover, the binding (% of control) in [13] is 121% (inactive). In [14], the efflux inhibition (fraction of control) was -0.42 (inactive). The differentiation response in experiment [16] is 18.8% (inactive).
Turning to `CCn1nc(C(=O)O)c(=O)c2cc3c(cc21)OCO3`, in experiment [1], the percent of DMSO control GFP is 103% (inactive). For the same compound, the GFP response vs DMSO is 104% (inactive) in experiment [2] and 90.7% (inactive) in experiment [4]. Also, the percent response of DMSO control in experiment [3] is 104% (inactive). In addition, in [5], the GFP response, % of DMSO is 98.3% (inactive). Further, the double positive events in experiment [6] was determined as 55.1%. In addition, the vesicle binding response in [6] was 726% (inactive). For the same compound, the results for the inhibition in [7], in experiment [11] and in experiment [15] were 14.1% (inactive), -8.41% (inactive) and -8% (inactive), respectively. The superoxide response (% of plate) in [8] is 92.7% (inactive). Further, the aptamer binding inhibition in experiment [9] is 2% (inactive). Besides, the response was -7.41% (inactive) in experiment [10] and 61.9% (active) in [12]. In experiment [13], the binding (% of control) is 98.4% (inactive). Also, the efflux inhibition (fraction of control) in [14] is -0.1 (inactive). Also, in experiment [16], the differentiation response was 13.9% (inactive).
As to `Cc1nc2ccccc2n1CC(O)Cn1c2ccccc2c2ccccc21` (centres undefined), the percent of DMSO control GFP in experiment [1] is 90.9% (inactive). In addition, the GFP response vs DMSO was 115% (inactive) in experiment [2] and 78.7% (inactive) in [4]. In experiment [3], the percent response of DMSO control is 101% (inactive). Moreover, in experiment [5], the GFP response, % of DMSO was 91.9% (inactive). Further, the double positive events in experiment [6] was 62.2%. For the same compound, the vesicle binding response in experiment [6] was 174% (inactive). Also, the figures for the inhibition in experiment [7], in experiment [11] and in experiment [15] were 4.52% (inactive), -4.66% (inactive) and 9% (inactive), respectively. Also, the superoxide response (% of plate) in [8] is 97.8% (inactive). The aptamer binding inhibition in [9] is 2% (inactive). Further, the figures for the response in [10] and in experiment [12] were 8.04% (inactive) and -1.44% (inactive), respectively. Besides, the binding (% of control) in experiment [13] is 104% (inactive). The efflux inhibition (fraction of control) in experiment [14] was 0.19 (inactive). Moreover, the differentiation response in [16] was -1.64% (inactive).
In the case of `CC(C)CN(C)Cc1c(C(=O)N2CCc3ccccc3C2)nc2ccc(Cl)cn12`, the percent of DMSO control GFP in experiment [1] was 105% (inactive). The GFP response vs DMSO in [2] was 103% (inactive); in experiment [4] it was 98% (inactive). The percent response of DMSO control in [3] was 107% (inactive). The GFP response, % of DMSO in experiment [5] is 105% (inactive). Further, in [6], the double positive events was 62.4%. In experiment [6], the vesicle binding response is 147% (inactive). Also, the inhibition in experiment [7] is 8.29% (inactive); in experiment [11] it was 20.6% (inactive); in experiment [15], 11% (inactive). Also, in experiment [8], the superoxide response (% of plate) is 99.2% (inactive). For the same compound, the aptamer binding inhibition in [9] is 0% (inactive). The response is -16.8% (inactive) in [10] and -4% (inactive) in experiment [12]. Also, the binding (% of control) in experiment [13] was 104% (inactive). The efflux inhibition (fraction of control) in experiment [14] is 0.22 (inactive). Further, the differentiation response in [16] is -13.3% (inactive).

(Values after PubChem BioAssay.)
